Experimental data as given in PubChem BioAssay (Tox21).
Values joined by “and” are separate entries in the source; they are usually repeats but may differ in a detail not shown here. Equal values may be shown once. Records with an inconclusive call do not appear. Entries that show only a call come without a potency. Some compounds were tested as several samples or in several runs, with calls that do not always agree. Active and inactive are the calls of the source. Unless noted, calls follow the shape of the dose curve; as a rule, active = well fitted curve in the direction sought with a large enough effect in the repeat runs; inconclusive = weak or mixed curves; inactive = no such curve, though single readings can be large; an effect the other way counts as inactive or inconclusive.

How the values were obtained:
[1] = qHTS assay to identify aromatase inhibitors - cell viability counter screen (AID 743084);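 also: cells stimulated with testosterone during compound exposure; nearly all actives have a fitted effect of over 55% in size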
[2] = molecular target: Aryl hydrocarbon receptor (Homo sapiens) (UniProt P35869); assay: qHTS assay to identify small molecule that activate the aryl hydrocarbon receptor (AhR) signaling pathway (AID 743085);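 also: HG2L7.5c1 human HepG2 liver cells with stably integrated DRE-driven firefly reporter; series mostly up to about 70 µM; nearly all actives have a fitted effect of over 15% in size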
Sequence of Aryl hydrocarbon receptor (Homo sapiens) (P35869 whole entry, looked up): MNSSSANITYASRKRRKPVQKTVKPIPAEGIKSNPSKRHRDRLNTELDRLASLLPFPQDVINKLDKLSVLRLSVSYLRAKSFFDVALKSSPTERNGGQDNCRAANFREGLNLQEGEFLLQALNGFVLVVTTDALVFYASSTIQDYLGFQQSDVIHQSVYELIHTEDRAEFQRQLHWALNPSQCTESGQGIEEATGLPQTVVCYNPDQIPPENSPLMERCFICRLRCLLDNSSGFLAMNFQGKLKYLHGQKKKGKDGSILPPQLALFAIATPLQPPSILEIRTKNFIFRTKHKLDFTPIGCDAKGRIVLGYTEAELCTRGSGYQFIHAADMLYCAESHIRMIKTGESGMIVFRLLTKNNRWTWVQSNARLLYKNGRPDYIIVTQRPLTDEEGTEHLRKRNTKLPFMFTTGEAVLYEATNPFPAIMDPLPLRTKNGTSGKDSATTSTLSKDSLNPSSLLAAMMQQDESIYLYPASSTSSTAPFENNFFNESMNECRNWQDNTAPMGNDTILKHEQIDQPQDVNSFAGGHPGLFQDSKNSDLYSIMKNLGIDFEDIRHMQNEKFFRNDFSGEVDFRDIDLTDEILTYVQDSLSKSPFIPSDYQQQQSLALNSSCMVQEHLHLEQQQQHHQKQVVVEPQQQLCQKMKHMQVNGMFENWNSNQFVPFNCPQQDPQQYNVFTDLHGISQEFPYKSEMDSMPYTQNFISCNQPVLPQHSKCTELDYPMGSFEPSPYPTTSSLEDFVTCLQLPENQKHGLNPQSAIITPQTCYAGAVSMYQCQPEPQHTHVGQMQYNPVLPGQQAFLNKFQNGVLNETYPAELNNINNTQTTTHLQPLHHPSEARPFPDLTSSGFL
Procedure, shortened: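 Compounds were tested in HepG2 hepatocellular carcinoma cells harbouring a stably integrated luciferase gene under control of 20 DREs. Increased reporter signal after 24 h treatment at 37C was taken as AhR activation.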

[3] = qHTS assay to identify small molecule that activate the aryl hydrocarbon receptor (AhR) signaling pathway - cell viability counter screen (AID 743086);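 also: HepG2 liver cells carrying the AhR DRE luciferase reporter; series mostly up to about 70 µM; nearly all actives have a fitted effect of over 45% in size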
Procedure, shortened: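 HepG2-AhR-luc (HG2L7.5c1) cells, 4000/well, were preincubated 5 h at 37C, exposed to compound in qHTS format for 24 hr at 37C, then given CellTiter-Fluor for 30 min; viability was read as fluorescence in the reporter wells.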

[4] = molecular target: Peroxisome proliferator-activated receptor gamma (Homo sapiens) (UniProt P37231); assay: qHTS assay to identify small molecule agonists of the peroxisome proliferator-activated receptor gamma (PPARg) signaling pathway (AID 743094; active = well fitted activation curve with a large enough effect in the signal ratio in the repeat runs, not every such curve was filed as active; the % refers to the signal ratio)
Sequence of Peroxisome proliferator-activated receptor gamma (Homo sapiens) (P37231 whole entry, looked up): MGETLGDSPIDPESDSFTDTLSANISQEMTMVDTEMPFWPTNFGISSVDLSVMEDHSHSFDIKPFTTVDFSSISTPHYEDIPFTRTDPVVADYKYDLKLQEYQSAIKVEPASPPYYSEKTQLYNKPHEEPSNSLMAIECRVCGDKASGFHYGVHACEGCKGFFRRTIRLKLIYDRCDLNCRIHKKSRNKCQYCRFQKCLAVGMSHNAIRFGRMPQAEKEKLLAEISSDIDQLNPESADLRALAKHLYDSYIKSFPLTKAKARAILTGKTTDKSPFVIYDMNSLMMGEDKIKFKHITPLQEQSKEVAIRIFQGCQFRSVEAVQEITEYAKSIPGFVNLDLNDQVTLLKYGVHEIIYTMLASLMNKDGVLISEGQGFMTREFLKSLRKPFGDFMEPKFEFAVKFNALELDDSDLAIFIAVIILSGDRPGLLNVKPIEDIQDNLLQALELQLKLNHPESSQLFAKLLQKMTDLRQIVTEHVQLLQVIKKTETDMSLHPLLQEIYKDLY
Procedure, shortened: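 GeneBLAzer PPARg UAS-bla HEK293H cells carrying a stably integrated beta-lactamase reporter were pre-incubated 5 h at 37C, then exposed to compounds in DMSO for 17 h at 37C; LiveBLAzer B/G FRET substrate was added for 1 h at room temperature and fluorescence read.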

[5] = molecular target: Peroxisome proliferator-activated receptor gamma (Homo sapiens) (UniProt P37231); assay: qHTS assay to identify small molecule antagonists of the peroxisome proliferator-activated receptor gamma (PPARg) signaling pathway (AID 743191; calls by dose curve; also: series mostly up to about 63 µM; nearly all actives have a fitted effect of over 30% in size)
Procedure, shortened: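 GeneBLAzer PPARg UAS-bla HEK293H cells carrying a UAS-driven beta-lactamase reporter were plated at 3000 cells/well, preincubated 5 h at 37C, then given compound for 17 h at 37C; LiveBLAzer B/G FRET substrate was read after 1 h at room temperature.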

[6] = qHTS assay to identify small molecule antagonists of the peroxisome proliferator-activated receptor gamma (PPARg) signaling pathway - cell viability counter screen (AID 743194); also: nearly all actives have a fitted effect of over 55% in size
Procedure, shortened: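 PPARg-UAS-bla HEK293H cells were plated, rested 5 h at 37 C, then treated with compounds plus rosiglitazone (50 nM final) for 17 h at 37 C; viability was then read by CellTiter-Glo luminescence after 30 min at room temperature.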

[7] = qHTS assay for small molecule agonists of the antioxidant response element (ARE) signaling pathway (AID 743202; active = well fitted activation curve with a large enough effect in the signal ratio in the repeat runs, not every such curve was filed as active; the % refers to the signal ratio)
Procedure, shortened: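 Compounds delivered in DMSO to ARE-bla HepG2 cells (2,000 cells/well, pre-incubated 5 h) and left 16 h at 37 C. LiveBLAzer B/G FRET substrate then added for 2 h at RT before fluorescence reading.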

[8] = qHTS assay for small molecule agonists of the antioxidant response element (ARE) signaling pathway - cell viability counter screen (AID 743203; calls by dose curve; also: nearly all actives have a fitted effect of over 55% in size)
Procedure, shortened: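 CellSensor ARE-bla HepG2 cells, 2,000 per well, rested 5 hrs at 37C/5% CO2, then exposed to compound in DMSO for 16 hrs; viability read as CellTiter-Glo luminescence after 30 min at room temperature, in the reporter wells.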

[9] = qHTS assay for small molecule activators of the heat shock response signaling pathway - cell viability counter screen (AID 743209); also: nearly all actives have a fitted effect of over 50% in size
Procedure, shortened: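 CellSensor HSE-bla HeLa cells, plated overnight at 37 C/5% CO2, were exposed to compounds in DMSO for 5 h at 37 C. Viability was then read in the same wells by CellTiter-Glo luminescence after 30 min at room temperature.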

[10] = qHTS assay for small molecule activators of the heat shock response signaling pathway (AID 743210; active = well fitted activation curve with a large enough effect in the signal ratio in the repeat runs, with a control signal flat, not every such curve was filed as active; the % refers to the signal ratio;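 also: HeLa cells with beta-lactamase reporter driven by heat shock elements; series mostly up to about 63 µM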)
Procedure, shortened: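 Reporter gene assay: HeLa cells stably bearing an HSE-bla construct, compound treatment 5 h at 37 C, LiveBLAzer substrate 2.5 h at RT, fluorescence intensity.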

[11] = qHTS assay to identify small molecule agonists of the peroxisome proliferator-activated receptor delta (PPARd) signaling pathway - cell viability counter screen (AID 743211); also: nearly all actives have a fitted effect of over 55% in size
Procedure, shortened: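 Counter screen for cytotoxicity run in parallel with the PPARd reporter screen. Beta-lactamase reporter HEK293H cells exposed to compounds 17 h; ATP-based CellTiter-Glo luminescence quantified viability.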

[12] = molecular target: Peroxisome proliferator-activated receptor delta (Homo sapiens) (UniProt Q03181); assay: qHTS assay to identify small molecule antagonists of the peroxisome proliferator-activated receptor delta (PPARd) signaling pathway (AID 743215; active = well fitted inhibition curve with a large enough effect in the signal ratio in the repeat runs, not every such curve was filed as active; the % refers to the signal ratio;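 also: cells stimulated with agonist L165041 at 300 nM final during compound exposure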; also: potency is read from the fitted curve at half-maximal effect)
Sequence of Peroxisome proliferator-activated receptor delta (Homo sapiens) (Q03181 whole entry, looked up): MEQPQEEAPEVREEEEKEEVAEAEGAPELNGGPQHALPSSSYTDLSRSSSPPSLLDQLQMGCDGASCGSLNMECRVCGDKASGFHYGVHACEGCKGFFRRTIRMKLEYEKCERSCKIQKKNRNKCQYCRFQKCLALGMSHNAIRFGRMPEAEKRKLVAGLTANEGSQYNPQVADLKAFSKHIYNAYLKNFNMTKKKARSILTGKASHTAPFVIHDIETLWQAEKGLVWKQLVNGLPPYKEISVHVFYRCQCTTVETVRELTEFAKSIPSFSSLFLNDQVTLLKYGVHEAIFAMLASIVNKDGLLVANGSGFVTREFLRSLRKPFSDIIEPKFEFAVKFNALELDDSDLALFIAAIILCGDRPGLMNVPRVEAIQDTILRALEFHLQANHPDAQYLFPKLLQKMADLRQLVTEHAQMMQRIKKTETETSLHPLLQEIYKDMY
Procedure, shortened: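 PPARd UAS-bla HEK293H cells were pre-incubated 5 h at 37 C, then given test compounds in DMSO plus agonist L165041 (300 nM final). After 17 h at 37 C, beta-lactamase FRET substrate was added; fluorescence read after 2 h at room temperature.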

[13] = molecular target: Bile acid receptor (Homo sapiens) (UniProt Q96RI1); assay: qHTS assay to identify small molecule antagonists of the farnesoid-X-receptor (FXR) signaling pathway (AID 743217; active = well fitted inhibition curve with a large enough effect in the signal ratio in the repeat runs, not every such curve was filed as active; the % refers to the signal ratio)
Sequence of Bile acid receptor (Homo sapiens) (Q96RI1 whole entry, looked up): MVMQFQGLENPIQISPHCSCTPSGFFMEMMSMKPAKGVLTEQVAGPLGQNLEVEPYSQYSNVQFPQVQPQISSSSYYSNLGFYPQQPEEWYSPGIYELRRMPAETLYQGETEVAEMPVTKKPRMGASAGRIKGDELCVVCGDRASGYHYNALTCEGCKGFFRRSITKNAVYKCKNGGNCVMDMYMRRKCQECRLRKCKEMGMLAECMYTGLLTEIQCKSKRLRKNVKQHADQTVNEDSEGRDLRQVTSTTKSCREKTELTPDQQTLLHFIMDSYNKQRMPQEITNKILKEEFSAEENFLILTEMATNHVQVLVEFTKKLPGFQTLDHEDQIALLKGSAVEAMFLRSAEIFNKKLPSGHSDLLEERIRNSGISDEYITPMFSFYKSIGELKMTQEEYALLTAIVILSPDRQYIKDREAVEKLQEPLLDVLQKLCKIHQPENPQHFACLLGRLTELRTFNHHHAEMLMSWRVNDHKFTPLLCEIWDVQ
Procedure, shortened: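 FXR-UAS-bla HEK 293T cells pre-incubated 5 h at 37 °C, then exposed to compounds with chenodeoxycholic acid (50 uM final) for 16 h at 37 °C. Beta-lactamase reporter read by LiveBLAzer B/G FRET substrate fluorescence after 2 h at room temperature.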

[14] = qHTS assay to identify small molecule agonists of the farnesoid-X-receptor (FXR) signaling pathway - cell viability counter screen (AID 743218); also: nearly all actives have a fitted effect of over 45% in size
Procedure, shortened: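 FXR-UAS-bla HEK 293T cells, plated 5 h at 37 C, were exposed to compounds for 16 h at 37 C. CellTiter-Glo was then added to the same wells as the bla readout; luminescence read after 30 min at room temperature.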

[15] = molecular target: Bile acid receptor (Homo sapiens) (UniProt Q96RI1); assay: qHTS assay to identify small molecule agonists of the farnesoid-X-receptor (FXR) signaling pathway (AID 743220; active = well fitted activation curve with a large enough effect in the signal ratio in the repeat runs, not every such curve was filed as active; the % refers to the signal ratio)
Procedure, shortened: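 Beta-lactamase reporter under UAS control in GeneBLAzer FXR HEK 293T cells (5000/well) measured with LiveBLAzer FRET substrate after 2 h at room temperature. Compound exposure lasted 16 h at 37C.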

[16] = qHTS assay to identify small molecule antagonists of the farnesoid-X-receptor (FXR) signaling pathway - cell viability counter screen (AID 743221; active = well fitted cell-killing curve with a large enough effect in the repeat runs, not every such curve was filed as active; also: nearly all actives have a fitted effect of over 50% in size)
Procedure, shortened: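 Multiplexed counter screen: viability of FXR-bla HEK 293T cells under agonist stimulation by chenodeoxycholic acid (50 uM, final) and test compound for 16 h at 37 C, measured by CellTiter-Glo luminescence in the reporter wells.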

[17] = molecular target: Vitamin D3 receptor (Homo sapiens) (UniProt P11473); assay: qHTS assay to identify small molecule agonists of the vitamin D receptor (VDR) signaling pathway (AID 743222; calls by dose curve)
Sequence of Vitamin D3 receptor (Homo sapiens) (P11473 whole entry, looked up): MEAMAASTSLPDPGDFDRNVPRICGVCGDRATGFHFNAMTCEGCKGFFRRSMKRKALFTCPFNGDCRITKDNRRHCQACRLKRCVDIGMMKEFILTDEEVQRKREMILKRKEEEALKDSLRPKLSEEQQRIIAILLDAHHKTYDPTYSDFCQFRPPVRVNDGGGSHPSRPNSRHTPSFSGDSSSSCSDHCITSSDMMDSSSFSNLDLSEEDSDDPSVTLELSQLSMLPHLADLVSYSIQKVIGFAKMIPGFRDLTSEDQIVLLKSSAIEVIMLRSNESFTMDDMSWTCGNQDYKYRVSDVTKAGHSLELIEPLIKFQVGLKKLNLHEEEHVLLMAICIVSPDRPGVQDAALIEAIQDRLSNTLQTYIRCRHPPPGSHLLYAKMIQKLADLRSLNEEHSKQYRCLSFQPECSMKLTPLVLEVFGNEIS
Procedure, shortened: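 VDR-bla cells were plated 4 h at 37C/5% CO2, then exposed to compounds in DMSO for 16 h. After LiveBLAzer B/G FRET substrate addition and 2 h at room temperature, beta-lactamase reporter fluorescence was read.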

[18] = molecular target: Vitamin D3 receptor (Homo sapiens) (UniProt P11473); assay: qHTS assay to identify small molecule antagonists of the vitamin D receptor (VDR) signaling pathway (AID 743223; active = well fitted inhibition curve with a large enough effect in the signal ratio in the repeat runs, not every such curve was filed as active; the % refers to the signal ratio)
Procedure, shortened: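 Cells carrying a VDR-driven beta-lactamase reporter (VDR-bla) were co-treated with compound and 3 nM final 1alpha,25-dihydroxyvitamin D3 for 16 h at 37C; reporter activity was measured as FRET substrate fluorescence after 2 h at room temperature.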

[19] = qHTS assay to identify small molecule antagonists of the peroxisome proliferator-activated receptor delta (PPARd) signaling pathway - cell viability counter screen (AID 743213); also: nearly all actives have a fitted effect of over 50% in size
Procedure, shortened: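 Luminescence from CellTiter-Glo, added after the bla read and incubated 30 min at room temperature, gives viability of HEK293H PPARd-bla cells exposed to compounds for 17 h at 37 C with 300 nM L165041.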

OCC(CO)(CBr)CBr
Potency [1]: inactive | Potency [2]: inactive | outcome [3]: inactive | outcome [4]: inactive | outcome [5]: inactive | outcome [6]: inactive | Potency [7]: inactive | outcome [8]: inactive | outcome [9]: inactive | Potency [10]: inactive | outcome [11]: inactive | Potency [12]: inactive | outcome [13]: inactive | Potency [14]: inactive | outcome [15]: inactive | Potency [16]: inactive

CCN(CC)CCCC(C)Nc1ccnc2cc(Cl)ccc12 (stereo not given)
Potency [1]: inactive | Potency [2]: inactive | outcome [3]: inactive | outcome [4]: inactive | outcome [5]: inactive | outcome [6]: inactive | activation [7]: -11.9% [at 8.36 µM] (inactive) | viability change, negative = cytotoxic [8]: -7.65% [at 8.36 µM] (inactive) | outcome [9]: inactive | Potency [10]: inactive | outcome [11]: inactive | Potency [12]: inactive | Potency [14]: inactive | Potency [16]: inactive | outcome [17]: inactive | activity change, negative = inhibition [18]: 1.54% [at 6.95 µM] (inactive)

CCCC(C)=O
Potency [1]: inactive | Potency [2]: inactive | outcome [3]: inactive | outcome [4]: inactive | outcome [5]: inactive | outcome [6]: inactive | Potency [7]: inactive | outcome [8]: inactive | outcome [9]: inactive | Potency [10]: inactive | outcome [11]: inactive | Potency [12]: inactive | outcome [13]: inactive | Potency [14]: inactive | outcome [15]: inactive | Potency [16]: inactive

O=C(O)c1ccccc1C(c1ccc(O)cc1)c1ccc(O)cc1
Potency [1]: inactive | Potency [2]: inactive | outcome [3]: inactive | outcome [4]: inactive | outcome [5]: inactive | outcome [8]: inactive | outcome [9]: inactive | Potency [10]: inactive | outcome [11]: inactive | outcome [19]: inactive | Potency [12]: inactive | Potency [14]: inactive | Potency [16]: inactive

Cc1cccc(O)c1
Potency [1]: inactive | Potency [2]: inactive | outcome [3]: inactive | outcome [4]: inactive | outcome [5]: inactive | outcome [6]: inactive | Potency [7]: inactive | outcome [8]: inactive | outcome [9]: inactive | Potency [10]: inactive | outcome [11]: inactive | outcome [19]: inactive | Potency [12]: inactive | Potency [14]: inactive | Potency [16]: inactive

O=C(O)c1ccc(C(=O)O)cc1
Potency [1]: inactive | Potency [2]: inactive | outcome [3]: inactive | outcome [4]: inactive | outcome [5]: inactive | outcome [6]: inactive | Potency [7]: inactive | outcome [8]: inactive | outcome [9]: inactive | Potency [10]: inactive | outcome [11]: inactive | outcome [19]: inactive | Potency [12]: inactive | Potency [14]: inactive | Potency [16]: inactive | outcome [17]: inactive | outcome [18]: inactive

ON=C1CCCCC1
Potency [1]: inactive | Potency [2]: inactive | outcome [3]: inactive | outcome [4]: inactive | outcome [5]: inactive | outcome [6]: inactive | Potency [7]: inactive | outcome [8]: inactive | outcome [9]: inactive | Potency [10]: inactive | outcome [11]: inactive | Potency [12]: inactive and 43.6 µM (active) | Potency [14]: inactive | Potency [16]: inactive | outcome [17]: inactive | outcome [18]: inactive

CC(=O)Nc1cccc(O)c1
Potency [1]: inactive | Potency [2]: inactive | outcome [3]: inactive | outcome [4]: inactive | outcome [5]: inactive | outcome [6]: inactive | Potency [7]: inactive | outcome [8]: inactive | outcome [9]: inactive | Potency [10]: inactive | outcome [11]: inactive | outcome [19]: inactive | Potency [14]: inactive | Potency [16]: inactive

CCc1cccc(C)c1N
Potency [1]: inactive | Potency [2]: inactive | outcome [3]: inactive | outcome [4]: inactive | outcome [5]: inactive | outcome [6]: inactive | Potency [7]: inactive | outcome [8]: inactive | outcome [9]: inactive | Potency [10]: inactive | outcome [11]: inactive | outcome [19]: inactive | Potency [12]: inactive | Potency [14]: inactive | Potency [16]: inactive | outcome [17]: inactive | outcome [18]: inactive
